High-throughput results as filed in PubChem.
The full list was thinned out, with hits kept by preference.
HBB splicing: modulators of hemoglobin beta chain splicing. Potency, µM (doses to about 46.1 µM), actives largely listed as activators. 65,000 tested, 0.06% active. HBB splicing reporter cell assay, activation; EGFP reporter with mutant IVS2-654 intron; response scale: normalised to 500 nM splice-correcting PNA
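Compounds were applied for 2 days to HeLa EGFP-654 cells, 500/well in Optimem with 2% FCS. The reporter's EGFP is disrupted by mis-splicing of beta-globin intron IVS2-654. Readout: summed well GFP fluorescence from 488 nm laser scanning; reference was 500 nM antisense […] 654 PNA.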
IkB signaling: inhibitors of IkB signaling in ABC-DLBCL cells; Potency, µM (doses to about 57.1 µM); 110,000 tested, 0.04% active; AID 445; ABC-DLBCL IkBa-CBG/CBR dual luciferase ratio, 4 h; response scale: scaled: untreated 0%, proteasome inhibitor 100%; active = well fitted curve in the direction sought with a large enough effect in the signal ratio, not every such curve was filed as active; inconclusive = small, poorly fitted or top-dose-only effect, or a change in a side signal; the % refers to the signal ratio;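 also: the direction sought is a rising ratio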
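In this assay, an IκBα–CBG68 fusion accumulates when IKK-driven degradation is blocked; native CBR normalizes for cell number. OCI-Ly3 cells were treated 4 h with compound and doxycycline, then green and red light read after Chroma-Glo addition.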
CRE-bla Fsk: modulators of forskolin-stimulated CRE signaling in CHO cells; CHO CRE-bla reporter (cAMP response element driving beta-lactamase), forskolin EC10, beta-lactamase ratio; 71,000 tested, 2.5% active; Potency, µM (titrated, usually from 38.2 µM), hits mostly activators; active = well fitted activation curve with a large enough effect in the signal ratio, with a control signal flat, not every such curve was filed as active; inconclusive = small, poorly fitted or top-dose-only effect, or effect the other way, or a change in a side signal; the % refers to the signal ratio
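Beta-lactamase reporter under a cAMP responsive element in CHO cells; compounds tested in titration series against EC10 NKH 477, 3 h at 37 °C. Read-out: CCF4 FRET ratio 460nm/530nm (excitation 405nm) giving %Activity, fitted to AC50.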
Epigenetic mod: epigenetic GFP locus derepression in mouse cells | mouse C127i GFP locus derepression, cytometry, 30 h | Potency, µM (top dose mostly 46.1 µM) | 68,000 tested, 0.09% active | AID 597
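Murine C127i mammary cells carrying a silenced, stably integrated CMV-driven GFP reporter were treated with compound for 30 hours at 37 C. After PBS washes, GFP-positive cells were counted by laser-scanning microplate cytometry.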
ERK AVP block: vasopressin-driven ERK pathway inhibition; HEK293-V1b, vasopressin-stimulated pERK AlphaScreen; Potency, µM (top dose mostly 57.5 µM), usual class: inhibitors; 72,000 tested, 0.99% active; AID 995; also: nearly all actives have a fitted effect of over 55% in size
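Phosphorylated ERK1/2 detected via AlphaScreen bead proximity in lysates of V1b-expressing HEK293 cells given 25 nM vasopressin for 5 min after 30 min compound exposure (37 °C). AC50 from Hill equation; basal DMSO 0%, vasopressin 100%.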
Each line names hits and unclear results; the compound was inactive in the other large screens. Unless noted, calls follow the shape of the dose curve; as a rule, active = well fitted curve in the direction sought with a large enough effect; inconclusive = small, poorly fitted or top-dose-only effect, or another doubt; inactive = no such curve, though single readings can be large; an effect the other way counts as inactive or inconclusive.

C/C(CCN1CCCc2nc(C)c(C)cc21)=N\OC[C@@H](O)COCc1ccco1	none (no result: IkB signaling, CRE-bla Fsk, Epigenetic mod)
c1ccc(Cn2nnc3c(N4CCCC4)ncnc32)cc1	CRE-bla Fsk 10µM (no result: HBB splicing)
CCCCn1c(CN2CCN(c3cccc(Cl)c3)CC2)nc2c1c(=O)[nH]c(=O)n2C	CRE-bla Fsk 10µM
COCc1cc(C)nc(SCC(=O)Nc2cccc3cccnc23)c1C#N	CRE-bla Fsk 10µM (no result: Epigenetic mod, ERK AVP block)
c1ccc2c(c1)oc1c(Nc3ccc(CN4CCOCC4)cc3)ncnc12	IkB signaling inconclusive, CRE-bla Fsk inconclusive, ERK AVP block 20µM
CCCC(=O)Nc1ccc(-c2nc3ncccc3o2)cc1C	none (no result: HBB splicing, CRE-bla Fsk, Epigenetic mod, ERK AVP block)
O=C(CSc1nc2ccccc2[nH]1)N1CCN(c2ccc(F)cc2)CC1	CRE-bla Fsk inconclusive, ERK AVP block 25µM
NC1=NC(c2cccc(Cl)c2)n2c(nc3ccccc32)N1 (configuration not stated)	none (no result: HBB splicing, CRE-bla Fsk, Epigenetic mod, ERK AVP block)
O=C1C(=O)N(C2CCN(C(=O)c3cccc(Cl)c3)CC2)CCN1Cc1ccc(F)cc1	none (no result: HBB splicing, CRE-bla Fsk, Epigenetic mod, ERK AVP block)
Cc1nc(C)c(-c2csc(Nc3cccnc3)n2)s1	CRE-bla Fsk 10µM
COc1cccc(-c2cc(NCc3cnc(C)cn3)ncn2)c1	CRE-bla Fsk inconclusive
Cc1cccc(N=c2oc3cc(O)ccc3cc2C(N)=O)c1	IkB signaling inconclusive, CRE-bla Fsk 12.6µM
CCNc1ncc2nc(C)c(=O)n(Cc3cccc(OC)c3)c2n1	CRE-bla Fsk 10µM, ERK AVP block inconclusive
COc1ccccc1N=c1oc2cc(O)ccc2cc1C(=O)NCC1CCCO1 (configuration not stated)	IkB signaling inconclusive, CRE-bla Fsk 10µM, ERK AVP block inconclusive (no result: HBB splicing)
O=C(/C=C/c1ccc2c(c1)OCO2)c1cccs1	none (no result: HBB splicing, IkB signaling, CRE-bla Fsk, Epigenetic mod)
CN(C)c1nc(-c2cccnc2)nc2ccccc12	CRE-bla Fsk inconclusive
CC(=O)c1ccc(NC(=O)C(C)n2nc(-c3ccccc3)ccc2=O)cc1 (configuration not stated)	none (no result: HBB splicing, CRE-bla Fsk, Epigenetic mod, ERK AVP block)
O=C(O)/C=C(/C(=O)O)[C@]12CCN3CC4=CCO[C@@H]5CC(=O)N[C@@H]1[C@H]5[C@H]4C[C@H]32	none
COc1ccccc1NC(=O)c1ccccc1NS(C)(=O)=O	CRE-bla Fsk 2µM
CC(C)OCCCNC(=O)c1c(N)n(/N=C/c2ccccn2)c2nc3ccccc3nc12	CRE-bla Fsk 2.51µM
c1cncc(-c2nc(NCc3ccco3)c3ccccc3n2)c1	HBB splicing inconclusive, IkB signaling inconclusive, CRE-bla Fsk inconclusive, ERK AVP block inconclusive
COC(=O)c1ccccc1NC(=O)c1sc(N)nc1C	CRE-bla Fsk 15.8µM, ERK AVP block inconclusive
CCCn1c(=N)c(C(=O)NCC2CCCO2)cc2c(=O)n3cccc(C)c3nc21 (configuration not stated)	CRE-bla Fsk 13µM
Cc1nc(N2CCCC2)c2nnn(Cc3ccccc3Cl)c2n1	CRE-bla Fsk 2.5µM (no result: HBB splicing)
COc1cccc(NC(=O)/C=C\c2ccc(Cl)cc2)c1	IkB signaling inconclusive, CRE-bla Fsk inconclusive, ERK AVP block 32µM (no result: HBB splicing)
N#CC1=C(SCC(=O)c2cc3ccccc3oc2=O)NC(=O)C(C#N)C12CCCC2 (configuration not stated)	HBB splicing inconclusive, IkB signaling inconclusive, ERK AVP block 25µM
COc1ccc(C2=NOC(C(=O)NC3CCCCC3)C2)cc1OC (configuration not stated)	CRE-bla Fsk inconclusive
Cn1nc(-c2ccc(OCC(=O)Nc3cccnc3)cc2)c2ccccc2c1=O	IkB signaling inconclusive, CRE-bla Fsk inconclusive, ERK AVP block 31.6µM
COc1cccc(Cn2c(=O)c(CCc3ccccc3)nc3cnc(OC)nc32)c1	CRE-bla Fsk 13µM
CCCCn1c(SCC(=O)OC)nc2c1c(=O)n(C)c(=O)n2C	CRE-bla Fsk inconclusive, ERK AVP block 16µM (no result: HBB splicing)
COc1cccc(-n2nnc3c(=O)n(CC(=O)NC4CCCC4)cnc32)c1	none
COc1ccc2c(c1)C(=O)N(c1ccccc1OC)C(=O)C2(C)C	CRE-bla Fsk 3.16µM
CO[C@H]1COC(=O)C/C=C\[C@H](C)[C@@H](NS(=O)(=O)c2ccc(C)cc2)COC(=O)CCC[C@@H]1C	none (no result: IkB signaling, CRE-bla Fsk, Epigenetic mod)
COc1ccc(C(NC(C)=O)c2ccc3cccnc3c2O)c(OC)c1 (configuration not stated)	Epigenetic mod 12.6µM
CS(=O)(=O)N1CCCC(C(=O)NCc2ccccc2Cl)C1 (configuration not stated)	none
Cc1csc2nc(CSc3nc4ccccc4o3)c(Br)n12	IkB signaling inconclusive, CRE-bla Fsk 2.5µM
C/C=C1\CC2C=CC1C2 (configuration not stated)	none (no result: Epigenetic mod)
COc1cccc(CNC(=O)Cn2c(=O)ccc3cc(S(=O)(=O)N4CCC(C)CC4)ccc32)c1	none (no result: HBB splicing, CRE-bla Fsk, Epigenetic mod, ERK AVP block)
CCNc1cc2n(c(=O)n1)CCc1cc(OC)c(OC)cc1-2	CRE-bla Fsk 10µM
COc1ccc(N2CCN(Cc3nc4c(c(=O)[nH]c(=O)n4C)n3Cc3ccccc3)CC2)cc1	none (no result: HBB splicing, CRE-bla Fsk, Epigenetic mod, ERK AVP block)
